What all share (parameters): scale not given: direction of the effect not stated beside the values
For test [1], the target named is Protein translocase subunit SecA (Escherichia coli (strain K12)) (UniProt P10408). Put plainly: Assay to Identify E. coli SecA ATPase Inhibitors. In kind it is functional. The following applies: 30 µM.
Test [2] has as its target T1, Ubiquitin-activating enzyme e1, putative (Leishmania donovani (strain BPK282A1)) (UniProt E9BSI1).
T1 sequence (whole entry): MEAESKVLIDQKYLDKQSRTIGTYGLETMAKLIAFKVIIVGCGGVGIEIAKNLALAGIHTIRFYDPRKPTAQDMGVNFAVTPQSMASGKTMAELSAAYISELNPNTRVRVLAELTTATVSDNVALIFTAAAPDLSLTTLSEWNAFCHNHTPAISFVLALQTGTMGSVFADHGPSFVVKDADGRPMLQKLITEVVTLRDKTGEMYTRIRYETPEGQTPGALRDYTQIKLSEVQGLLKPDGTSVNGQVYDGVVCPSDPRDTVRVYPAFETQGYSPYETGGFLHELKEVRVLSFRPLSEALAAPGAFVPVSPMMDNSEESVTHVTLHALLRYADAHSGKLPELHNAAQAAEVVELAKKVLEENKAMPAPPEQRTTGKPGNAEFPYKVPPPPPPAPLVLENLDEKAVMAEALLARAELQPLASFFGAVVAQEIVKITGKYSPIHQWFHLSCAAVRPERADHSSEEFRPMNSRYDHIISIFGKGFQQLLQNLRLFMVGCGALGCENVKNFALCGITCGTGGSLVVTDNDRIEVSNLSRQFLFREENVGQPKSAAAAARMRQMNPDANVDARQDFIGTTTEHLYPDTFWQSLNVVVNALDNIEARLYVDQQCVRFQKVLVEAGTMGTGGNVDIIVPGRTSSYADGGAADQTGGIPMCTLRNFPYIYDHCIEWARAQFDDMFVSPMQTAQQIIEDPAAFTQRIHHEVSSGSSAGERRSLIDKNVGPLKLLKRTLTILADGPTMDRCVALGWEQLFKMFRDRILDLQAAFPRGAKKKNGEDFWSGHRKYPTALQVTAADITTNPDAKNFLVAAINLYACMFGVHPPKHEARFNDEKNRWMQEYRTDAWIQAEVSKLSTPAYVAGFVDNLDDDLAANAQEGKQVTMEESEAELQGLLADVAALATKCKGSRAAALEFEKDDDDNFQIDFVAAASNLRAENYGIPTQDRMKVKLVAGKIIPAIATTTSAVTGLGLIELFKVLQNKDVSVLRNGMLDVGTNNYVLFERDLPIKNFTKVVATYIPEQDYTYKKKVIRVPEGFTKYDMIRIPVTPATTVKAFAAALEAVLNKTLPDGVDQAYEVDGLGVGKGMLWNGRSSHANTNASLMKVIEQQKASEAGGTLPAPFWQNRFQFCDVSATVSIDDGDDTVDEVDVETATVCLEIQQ
Put plainly: Leishmania donovani Ubiquitin Activating Enzyme (LdE1). It counts as functional. The note with it: 30 µM.

Test [3] deals with AMP-activated protein kinase, AMPK (Homo sapiens) (UniProt P54646+O43741+P54619+Q9UGJ0+Q9Y478+Q13131+Q9UGI9). Put plainly: AMP-dependent Kinase enzyme assay. An in vitro enzyme assay that detects ADP turnover that is directly proportional to AMPK activity. This uses naive AMPK that is activated during the assay with MK-8722. The note with it: 30 µM. It counts as functional.
Test [4] deals with Sialic acid-binding Ig-like lectin 9 (Homo sapiens) (UniProt Q9Y336). Put plainly: Hs-Siglec9 ALPHAscreen SOP 20170721. The following applies: 10 µM. On the technique in general: In Alpha technology, singlet oxygen from a donor bead excites a nearby acceptor bead.
Chain of Sialic acid-binding Ig-like lectin 9 (Homo sapiens) (Q9Y336 whole entry): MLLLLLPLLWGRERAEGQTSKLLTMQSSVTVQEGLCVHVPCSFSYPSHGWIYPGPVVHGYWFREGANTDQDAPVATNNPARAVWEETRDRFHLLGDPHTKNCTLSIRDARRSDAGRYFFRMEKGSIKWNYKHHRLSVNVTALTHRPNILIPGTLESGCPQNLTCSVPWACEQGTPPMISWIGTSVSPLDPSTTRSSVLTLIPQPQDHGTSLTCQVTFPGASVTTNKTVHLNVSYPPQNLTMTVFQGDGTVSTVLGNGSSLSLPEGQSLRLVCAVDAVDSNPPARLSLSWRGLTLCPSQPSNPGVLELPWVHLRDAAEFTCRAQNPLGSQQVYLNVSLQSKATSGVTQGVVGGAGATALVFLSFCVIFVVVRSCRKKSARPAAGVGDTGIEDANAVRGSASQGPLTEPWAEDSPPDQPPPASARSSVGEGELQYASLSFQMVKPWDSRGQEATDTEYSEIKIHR
Another test concerns Trypanosoma cruzi. As to the kind of experiment: Trypanosoma cruzi phosphomannomutase and mannose-1-phosphate guanylyltransferase assay. It counts as functional. The following applies: 10 µM.
Test [5] concerns the target T2, Arginase-2, mitochondrial (Homo sapiens) (UniProt P78540).
T2 sequence (whole entry): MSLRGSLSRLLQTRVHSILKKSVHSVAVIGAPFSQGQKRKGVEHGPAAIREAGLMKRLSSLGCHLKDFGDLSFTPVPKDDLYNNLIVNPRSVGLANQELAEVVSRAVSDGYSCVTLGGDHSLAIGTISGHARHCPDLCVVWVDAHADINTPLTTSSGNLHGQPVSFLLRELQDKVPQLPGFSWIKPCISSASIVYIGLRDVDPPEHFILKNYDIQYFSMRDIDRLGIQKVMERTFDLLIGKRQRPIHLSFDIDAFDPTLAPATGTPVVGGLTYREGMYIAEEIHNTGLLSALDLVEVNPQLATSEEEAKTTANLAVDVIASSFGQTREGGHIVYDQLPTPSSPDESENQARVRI
Put plainly: in vitro enzyme assay to detect the production of urea directly proportional to the activity of Arginase II. Note: in the data most compounds retested in dose-response had high values. It counts as functional. The following applies: 33.3 µM.

Test [6] concerns the target T3, Proteasome subunit beta (Trypanosoma cruzi) (UniProt O96673).
T3 sequence (whole entry): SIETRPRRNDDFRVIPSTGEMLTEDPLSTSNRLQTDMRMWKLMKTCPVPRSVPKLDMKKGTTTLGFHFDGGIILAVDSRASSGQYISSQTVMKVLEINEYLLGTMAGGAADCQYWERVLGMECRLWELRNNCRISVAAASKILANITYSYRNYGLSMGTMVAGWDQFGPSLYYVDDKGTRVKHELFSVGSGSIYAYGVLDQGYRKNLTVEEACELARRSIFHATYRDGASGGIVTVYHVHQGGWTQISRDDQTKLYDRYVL
As to the kind of experiment: Trypanosoma cruzi proteasome chymotrypsin-like activity (TcProtChymo) assay. Note: in the data most compounds retested in dose-response had high values. It counts as functional. The note with it: 9.37 µM.

The species named for the next test is Homo sapiens. As to the kind of experiment: To identify inhibition of the IFN signalling (Jak-Stat) pathway via expression of an eGFP reporter gene under the control of an IFN-stimulated response element (ISRE) containing MxA promoter. In kind it is functional. The following applies: 30 µM. Background: Reporter assays use an easily measured gene product as a stand-in for the process of interest.

For test [7], the target named is T4, Tyrosyl-tRNA synthetase, putative (Trypanosoma cruzi (strain CL Brener)) (UniProt Q4DSP6).
T4 sequence (whole entry): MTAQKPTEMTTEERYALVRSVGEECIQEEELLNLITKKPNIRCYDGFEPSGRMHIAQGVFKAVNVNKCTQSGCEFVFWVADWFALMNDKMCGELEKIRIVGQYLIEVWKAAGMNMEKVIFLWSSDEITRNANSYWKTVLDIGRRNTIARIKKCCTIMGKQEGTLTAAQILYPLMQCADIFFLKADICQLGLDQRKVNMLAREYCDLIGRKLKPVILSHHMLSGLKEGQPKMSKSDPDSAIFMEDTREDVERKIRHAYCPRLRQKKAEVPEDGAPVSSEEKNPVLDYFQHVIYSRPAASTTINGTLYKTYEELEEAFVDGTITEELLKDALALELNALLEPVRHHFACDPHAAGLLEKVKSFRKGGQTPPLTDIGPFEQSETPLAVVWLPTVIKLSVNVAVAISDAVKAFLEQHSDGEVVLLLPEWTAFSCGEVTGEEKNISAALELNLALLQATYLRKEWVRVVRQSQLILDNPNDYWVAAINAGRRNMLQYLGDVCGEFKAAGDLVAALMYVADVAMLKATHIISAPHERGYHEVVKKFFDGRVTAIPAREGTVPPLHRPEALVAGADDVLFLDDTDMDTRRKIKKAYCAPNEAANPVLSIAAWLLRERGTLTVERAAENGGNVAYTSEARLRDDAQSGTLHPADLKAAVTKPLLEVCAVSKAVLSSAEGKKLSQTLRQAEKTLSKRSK
As to the kind of experiment: Trypanosoma cruzi tyrosyl tRNA synthetase (TcYRS) _High Tyrosine SOP. Note: in the data most compounds retested in dose-response had high values. In kind it is functional. The following applies: 30 µM.

Test [8] concerns the target T4, Tyrosyl-tRNA synthetase, putative (Trypanosoma cruzi (strain CL Brener)). Put plainly: Trypanosoma cruzi tyrosyl tRNA synthetase (TcYRS) SOP. The following applies: 30 µM. In kind it is functional.
Test [9] concerns the target Chromo domain-containing protein 1 (Saccharomyces cerevisiae (strain ATCC 204508 / S288c) (Baker's yeast)) (UniProt P32657). As to the kind of experiment: ScCHD-1 Enzyme Inhibition Assay. Note: in the data most compounds retested in dose-response had high values. It counts as functional. The following applies: 30 µM.

For part of these data: Measured potencies and affinities stand elsewhere.

Chain of Chromo domain-containing protein 1 (Saccharomyces cerevisiae (strain ATCC 204508 / S288c) (Baker's yeast)) (P32657 whole entry, the tested form may be a part): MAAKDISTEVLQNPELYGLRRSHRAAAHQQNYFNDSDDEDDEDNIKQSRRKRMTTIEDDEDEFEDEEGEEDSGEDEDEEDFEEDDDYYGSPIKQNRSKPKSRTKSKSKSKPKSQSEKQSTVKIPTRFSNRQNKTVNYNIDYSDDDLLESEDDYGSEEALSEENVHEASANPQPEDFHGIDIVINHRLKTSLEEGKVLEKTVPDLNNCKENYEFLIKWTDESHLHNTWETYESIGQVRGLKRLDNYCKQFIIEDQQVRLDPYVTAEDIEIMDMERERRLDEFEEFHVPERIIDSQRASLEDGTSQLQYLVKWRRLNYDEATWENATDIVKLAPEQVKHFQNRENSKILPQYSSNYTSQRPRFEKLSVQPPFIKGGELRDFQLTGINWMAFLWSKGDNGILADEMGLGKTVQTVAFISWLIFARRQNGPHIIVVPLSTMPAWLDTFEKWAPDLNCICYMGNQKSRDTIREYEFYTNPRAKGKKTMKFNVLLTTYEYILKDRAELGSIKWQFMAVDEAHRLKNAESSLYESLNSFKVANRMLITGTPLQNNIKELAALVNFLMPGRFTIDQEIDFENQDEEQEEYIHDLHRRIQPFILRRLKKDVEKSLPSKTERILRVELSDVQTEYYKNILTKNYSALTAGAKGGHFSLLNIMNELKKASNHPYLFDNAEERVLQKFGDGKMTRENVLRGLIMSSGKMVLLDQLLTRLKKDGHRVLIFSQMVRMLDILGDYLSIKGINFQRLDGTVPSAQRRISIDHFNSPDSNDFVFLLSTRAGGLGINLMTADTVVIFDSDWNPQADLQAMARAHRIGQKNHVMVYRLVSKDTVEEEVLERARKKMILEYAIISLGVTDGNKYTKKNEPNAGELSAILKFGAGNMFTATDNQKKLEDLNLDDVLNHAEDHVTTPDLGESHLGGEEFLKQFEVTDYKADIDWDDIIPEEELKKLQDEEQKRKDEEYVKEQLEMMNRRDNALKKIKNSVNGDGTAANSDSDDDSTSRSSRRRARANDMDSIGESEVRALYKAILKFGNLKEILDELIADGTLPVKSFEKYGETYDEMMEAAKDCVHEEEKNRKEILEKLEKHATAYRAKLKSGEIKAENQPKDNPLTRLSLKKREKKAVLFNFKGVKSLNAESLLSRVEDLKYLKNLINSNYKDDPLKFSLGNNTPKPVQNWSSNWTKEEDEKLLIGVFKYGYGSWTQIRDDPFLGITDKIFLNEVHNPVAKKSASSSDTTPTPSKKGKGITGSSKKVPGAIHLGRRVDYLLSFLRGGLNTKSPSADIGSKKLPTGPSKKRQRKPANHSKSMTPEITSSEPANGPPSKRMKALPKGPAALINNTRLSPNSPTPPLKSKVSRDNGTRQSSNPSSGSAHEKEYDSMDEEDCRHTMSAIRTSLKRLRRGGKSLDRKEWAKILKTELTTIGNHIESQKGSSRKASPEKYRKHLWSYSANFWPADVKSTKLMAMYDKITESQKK
Chain of Protein translocase subunit SecA (Escherichia coli (strain K12)) (P10408 whole entry): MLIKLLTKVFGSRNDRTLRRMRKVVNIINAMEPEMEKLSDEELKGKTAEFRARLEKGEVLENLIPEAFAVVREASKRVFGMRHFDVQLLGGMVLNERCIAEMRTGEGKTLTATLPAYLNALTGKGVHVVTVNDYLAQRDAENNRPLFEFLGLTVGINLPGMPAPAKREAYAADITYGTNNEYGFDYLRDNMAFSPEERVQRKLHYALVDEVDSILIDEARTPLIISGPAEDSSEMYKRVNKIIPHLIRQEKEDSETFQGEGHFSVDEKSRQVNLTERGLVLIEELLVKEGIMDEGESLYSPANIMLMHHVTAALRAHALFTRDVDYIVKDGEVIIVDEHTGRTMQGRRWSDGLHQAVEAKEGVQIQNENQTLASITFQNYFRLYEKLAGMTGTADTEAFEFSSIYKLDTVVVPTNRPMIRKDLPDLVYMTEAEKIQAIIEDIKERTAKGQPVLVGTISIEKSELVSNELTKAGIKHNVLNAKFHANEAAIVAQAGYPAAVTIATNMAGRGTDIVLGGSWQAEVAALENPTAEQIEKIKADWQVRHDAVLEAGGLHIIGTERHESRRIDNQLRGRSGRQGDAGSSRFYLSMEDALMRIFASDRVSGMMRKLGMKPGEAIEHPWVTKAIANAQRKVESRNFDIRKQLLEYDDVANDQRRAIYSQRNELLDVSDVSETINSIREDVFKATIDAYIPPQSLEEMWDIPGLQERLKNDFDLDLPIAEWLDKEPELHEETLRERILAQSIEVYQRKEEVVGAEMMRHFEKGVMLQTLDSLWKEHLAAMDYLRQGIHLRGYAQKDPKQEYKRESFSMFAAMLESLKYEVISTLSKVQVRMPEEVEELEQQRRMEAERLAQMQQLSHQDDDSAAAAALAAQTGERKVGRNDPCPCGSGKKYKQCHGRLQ

Consider `CCNc1cc2c(nn1)CCN(C(=O)c1cccc3c1OCCO3)C2`, for which the Percent Effect was -5.14% in test [1]; 7.79% in [2]; -15.3% in test [3]; 14.1% in [4]; 5.99% in the test on Trypanosoma cruzi; -6.76% in test [5]. Further, the Percent Effect in [6] is 15.4%; in the test filed under Homo sapiens, 1.1%; in test [7], 5.83%; in test [8] it was 14.6%; in [9], -10.8%.
As for `CCS(=O)(=O)CC(=O)NC(c1ccc(F)cc1)C1CCCC1` (centres undefined), the Percent Effect is -5.43% in [1]; 0% in [2]; 132% in test [3]; 2.49% in [4]; -4.58% with Trypanosoma cruzi; -2.37% in test [5]. Besides, the Percent Effect in test [6] is 17%; in the test listed under Homo sapiens, 6.16%; in [7], 3.19%; in test [8], 5.2%; in test [9], -4.36%.
Turning to `CC(C)C(C(=O)N1CCCN(Cc2cnn(C)c2)CC1)n1cncn1` (centres undefined), the Percent Effect is -1.34% in [1]; 0% in [2]; 2.52% in [3]; 2.77% in test [4]; -5.8% in the test on Trypanosoma cruzi; 2.76% in test [5]. The Percent Effect is 7.82% in test [6]; -12.4% in the test filed under Homo sapiens; 1.07% in test [7]; -1.24% in [8]; 2.06% in [9].
Regarding `Cc1ncsc1C(=O)NCCSCc1cccs1`, the Percent Effect in test [1] is -1.5%; in [2] it was 2.7%; in [3], -1.07%; in [4], 13.7%; in the test with Trypanosoma cruzi, 3.44%; in test [5], -3.14%. Moreover, the Percent Effect was 7.9% in test [6]; 16.5% in the test filed under Homo sapiens; 0% in test [7]; 11% in test [8]; -5.27% in test [9].
Turning to `CCc1ccc(S(=O)(=O)Nc2cn(C)cc(Br)c2=O)cc1`, the Percent Effect in test [1] was -3.35%; in test [2], 5.41%; in [3], -3.87%; in [4], 18.4%; in the test with Trypanosoma cruzi it was 4.25%; in [5] it was -0.952%. Further, the Percent Effect is 11.6% in [6]; 6.27% in the test listed under Homo sapiens; 2.65% in [7]; 12.2% in [8]; -5.04% in test [9].
With `CN(C)CCO[C@@H]1CC[C@H]2[C@H]1OCCN2C(=O)COc1ccccc1`, the Percent Effect is -2.92% in test [1]; 0% in test [2]; -3.78% in test [3]; 3.69% in test [4]; -0.88% with Trypanosoma cruzi; -27.1% in test [5]. In addition, the Percent Effect in [6] is 17.7%; in the test filed under Homo sapiens it was 8.7%; in test [7] it was -1.08%; in test [8] it was 0%; in [9], 1.68%.
On to `Cc1nc(CN2CCCC(NCc3ccsc3)C2)no1` (centres undefined), for which the Percent Effect in test [1] was 1.07%; in test [2], 18.2%; in test [3], -3.38%; in test [4] it was -6.19%; with Trypanosoma cruzi, -7.3%; in test [5], 4.63%. Moreover, the Percent Effect in [6] is 16.1%; in the test listed under Homo sapiens, 20.4%; in test [7] it was 4.85%; in test [8], 12.2%; in test [9] it was -8.54%.
As for `CNC(=O)[C@@]12CCO[C@@H]1CCN(Cc1scnc1C)C2`, the Percent Effect in test [1] is 3.6%; in [2], 7.79%; in [3], 9.91%; in test [4] it was -13.5%; in the test with Trypanosoma cruzi it was -7.4%; in [5] it was 7.1%. Further, the Percent Effect in test [6] was 20.4%; in the test filed under Homo sapiens it was 5.25%; in test [7] it was 5.29%; in test [8] it was 6.41%; in [9], -8.35%.
In the case of `O=C(CN1CCCCC1C1OCCO1)Nc1ccc(F)c(F)c1` (centres undefined), the Percent Effect in test [1] was -3.75%; in test [2], 5.41%; in test [3], 1.85%; in test [4], -4.88%; in the test with Trypanosoma cruzi, -1.95%; in test [5] it was 0%. The Percent Effect came to 6.68% in [6]; 17.6% in the test filed under Homo sapiens; 1.98% in [7]; 6.1% in [8]; 2.05% in test [9].
